# From PubChem BioAssay (Tox21)
# Records with an inconclusive call do not appear. A number with no mark means an inactive call. Calls follow the shape of the full dose curve.
# Assay: qHTS assay to identify small molecule agonists of the NFkB signaling pathway - cell viability counter screen (AID 1159515); also: nearly all actives have a fitted effect of over 55% in size
# Conditions: NFkB-bla ME-180 viability, CellTiter-Glo luminescence, 5 h; series mostly up to 61 µM; activity, negative = cytotoxic: at the top concentration
# From the text: National Center for Advancing Translational Sciences [NCATS]
# NIH Chemical Genomics Center [NCGC]
# U.S. Environmental Protection Agency [EPA]
# National Institutes of Environmental Health Sciences [NIEHS]
# National Toxicology Program [NTP]
# U.S. Food and Drug Administration [FDA]
# Transcription factors and their stimulated target gene expression play pivotal roles across many cellular processes including responses to environmental stimuli. Proper regulation of associated pathways is critical to maintain cell health and function. Constitutive activation of transcription factor pathways has been implicated in tumors as it may block cellular functions such as apoptosis and lead to invasion and metastasis. One important transcription factor that stimulates gene expression in response to cytokines, UV radiation, and other stimuli is nuclear factor-kappa B (NFkB). To measure activation of the NFkB pathway, the CellSensor NFkB-bla ME-180 cell line (Life Technologies, Carlsbad, CA) that stably expresses beta-lactamase reporter gene under the regulation of a NF-kB response element was used. This assay allows measurement of the NFkB pathway activity induced by compounds in a ME-180 cell line. This system quantitates NF-kB activity using a FRET-based assay system where beta-lactamase expression disrupts FRET, allowing for fluorescent measurement of activity. This cell line has been used to screen the Tox21 10K compound library and to identify compounds that induce the NFkB pathway activity. The cytotoxicity of the Tox21 compound library against the NFkB-bla ME-180 cell line was tested in parallel by measuring cell viability using the CellTiter-Glo assay in the same wells.
# Tox21 Assay Protocol Summary:
# NFkB-bla ME-180 cells were dispensed at 2,000 cells/6 uL of assay medium per well into black wall/clear-bottom 1536-well plates using a Multidrop Combi (ThermoFisher Scientific, Waltham, MA) dispenser. After the assay plates were incubated at 37 C and 5% CO2 for an overnight, 23 nL of compounds dissolved in DMSO, positive controls or DMSO only was transferred to the assay plate by a Pintool station (Kalypsys, San Diego, CA). The assay plates were incubated at 37 C and 5% CO2 for 5 hr. One uL of LiveBLAzer B/G FRET substrate (Life Technologies) was added using a Flying Reagent Dispenser (Aurora Discovery, San Diego, CA) and the plates were incubated at room temperature for 1.5 hr. Fluorescence intensity (405 nm excitation, 460 nm and 530 nm emissions) was measured using an Envision plate reader (PerkinElmer, Shelton, CT). For cytotoxicity, 3 ul/well of CellTiter-Glo reagent was added into the assay plates using an FRD. After 30 min incubation at room temperature, the luminescence intensity was measured using a ViewLux plate reader (PerkinElmer).
# % is scaled to controls: 0 for no effect and ±100 for the full control effect.
row,Structure (SMILES),"activity, negative = cytotoxic"
1,CC(C)=CCC/C(C)=C\C#N,9.52%
2,Cc1nnc(C(=O)NC(C)(C)c2nc(C(=O)NCc3ccc(F)cc3)c(O)c(=O)n2C)o1,0.137%
3,COc1ccc2cc(CCC(C)=O)ccc2c1,-18.4%
4,CC(=O)c1ccc(O)c(C(N)=O)c1,8.88%
5,COc1cc2nc(N3CCN(C(=O)C4CCCO4)CC3)nc(N)c2cc1OC (stereo not given),-7.51%
6,CCOC(=O)CN1CCCC1=O,2.65%
7,CCN(CC)CC,11.2% [at 78.8 µM]
8,C=COCCCCO,-2.67%
9,CC(=O)OCC(=O)[C@@]1(O)CC[C@H]2[C@@H]3CCC4=CC(=O)C=C[C@]4(C)[C@H]3[C@@H](O)C[C@@]21C,-32.1%
10,CC(C)(C)C(=O)NCCCC(=O)O,8.29%
11,N#CC1(N)CCCCC1,-8.5% [at 78.8 µM]
12,CCCCC(O)/C=C(C)/C=C/C=C/C(=O)N1CCCC1=O (stereo not given),8.82%
13,CSC(=O)c1cccc2nnsc12,12.7%
14,CCCc1ncc(C(=O)O)s1,6.14%
15,CCc1ccc(CC)cc1,4.39% [at 78.8 µM]
16,CCC(C)c1nccnc1OC (stereo not given),0.616%
17,Cc1ccc(OC(=O)CC(C)C)cc1,4.55%
18,O=c1[nH]c(=O)c2cn[nH]c2[nH]1,1.65%
19,CC(C)C(=O)Nc1cccc(C2CN3CCSC3=N2)c1 (stereo not given),-0.249%
20,CC(C)C[P+](C)(CC(C)C)CC(C)C,-4.63% [at 78.8 µM]

row,Structure (SMILES),"activity, negative = cytotoxic"
1,COC(C)(C)CC(C)=O,1.98%
2,CC1(C)C(=O)C(C)(C)C1=O,-5.32%
3,C=C(C)C(=O)OCCOC1CC2CC1C1C=CCC21 (stereo not given),-12.7% [at 78.8 µM]
4,N=C(N)N1CCc2ccccc2C1,6.23% [at 6.95 µM]
5,CN(C)c1ccncc1,-7.6%
6,CN(C)CCc1c[nH]c2ccc(C[C@H]3COC(=O)N3)cc12,-14.9%
7,CC(=O)SCC(CC(=O)c1ccc(C)cc1)C(=O)O (stereo not given),0.305%
8,CNC(C)=O,0.793%
9,O=C1c2ccccc2C(=O)N1CO,7.15% [at 78.8 µM]
10,Cc1ccc(O)c([N+](=O)[O-])c1,-24.1% [at 78.8 µM]
11,NC[C@H]1O[C@H](O[C@H]2[C@H](O)[C@@H](O[C@H]3O[C@H](CO)[C@@H](O)[C@H](N)[C@H]3O)[C@H](N)C[C@@H]2N)[C@H](N)[C@@H](O)[C@@H]1O,11.1% [at 28.5 µM]
12,C/C=C(\C)C=O,2.02% [at 78.8 µM]
13,C[C@]12C=CC(=O)C=C1[C@@H](F)C[C@@H]1[C@@H]2[C@@H](O)C[C@@]2(C)[C@H]1CC[C@]2(O)C(=O)CO,-2.5%
14,Cc1ccccc1OCC(=O)O,-9.2%
15,O=C(O)P(=O)(O)O,-13.6%
16,N#Cc1cc(NC(=O)C(=O)O)c(Cl)c(NC(=O)C(=O)O)c1,2.17%
17,C=CCCCCCCCCOC(C)=O,7.36%
18,NNC(=O)CCCCC(=O)NN,-2.95%
19,COC(=O)/C=C(\C)CCC=C(C)C,2.41%
20,C/C(=N\O)c1ccc(OCC(=O)N2CCCCC2)cc1,1.43%
